# Where two headings read alike, the source gives them in different places.
# Assays:
# Conditions in all cases: n = 1
# PRKCQ = test system: PRKCQ
# PRKD1 = test system: PRKD1
# PRKD2 = test system: PRKD2
# PRKD3 = test system: PRKD3
# PRKG1 = test system: PRKG1
# PRKG2 = test system: PRKG2
# PRKR = test system: T1, PRKR
# T1 construct: gene EIF2AK2
# PRKX = test system: PRKX
# PRP4 = test system: PRP4
# PYK2 = test system: T2, PYK2
# T2 construct: gene PTK2B
# QSK = test system: QSK
# RAF1 = test system: RAF1
# RET = test system: RET
# RIOK1 = test system: RIOK1
# RIOK2 = test system: RIOK2
# RIOK3 = test system: RIOK3
# RIPK1 = test system: RIPK1
# RIPK2 = test system: RIPK2
# RIPK4 = test system: RIPK4
# RIPK5 = test system: RIPK5
# [1] = concentration: 1 μM, replicates: in singlicate
# 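Further: KINOMEscan kinase panel screen.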
smiles,measurement,setting,value
Cc1csc(-c2nc(Nc3ccncc3)c3ccccc3n2)n1 [GW869640],%Inh,PRKCQ; [1],5%
same,%Inh,PRKD1; [1],69%
same,%Inh,PRKD2; [1],78%
same,%Inh,PRKD3; [1],71%
same,%Inh,PRKG1; [1],2%
same,%Inh,PRKG2; [1],12%
same,%Inh,PRKR; [1],33%
same,%Inh,PRKX; [1],0%
same,%Inh,PRP4; [1],0%
same,%Inh,PYK2; [1],0%
same,%Inh,QSK; [1],35%
same,%Inh,RAF1; [1],0%
same,%Inh,RET; [1],0%
same,%Inh,RIOK1; [1],38%
same,%Inh,RIOK2; [1],39%
same,%Inh,RIOK3; [1],1%
same,%Inh,RIPK1; [1],0%
same,%Inh,RIPK2; [1],52%
same,%Inh,RIPK4; [1],44%
same,%Inh,RIPK5; [1],34%
Cc1ccc(NC(=O)Nc2cccc(C(F)(F)F)c2)cc1 [GSK955403],%Inh,PRKCQ; 1 µM,24%
same,%Inh,PRKD1; 1 µM,18%
same,%Inh,PRKD2; 1 µM,0%
same,%Inh,PRKD3; 1 µM,1%
same,%Inh,PRKG1; 1 µM,19%
same,%Inh,PRKG2; 1 µM,0%
same,%Inh,PRKR; 1 µM,13%
same,%Inh,PRKX; 1 µM,1%
same,%Inh,PRP4; 1 µM,10%
same,%Inh,PYK2; 1 µM,0%
same,%Inh,QSK; 1 µM,0%
same,%Inh,RAF1; 1 µM,8%
same,%Inh,RET; 1 µM,0%
same,%Inh,RIOK1; 1 µM,17%
same,%Inh,RIOK2; 1 µM,0%
same,%Inh,RIOK3; 1 µM,0%
same,%Inh,RIPK1; 1 µM,7%
same,%Inh,RIPK2; 1 µM,8%
same,%Inh,RIPK4; 1 µM,0%
same,%Inh,RIPK5; 1 µM,0%
O=S(=O)(c1ccc(-c2ccnc3[nH]ccc23)cc1)N1CCCC1 [GSK846226],%Inh,PRKCQ; [1],0%
same,%Inh,PRKD1; [1],0%
same,%Inh,PRKD2; [1],3%
same,%Inh,PRKD3; [1],0%
same,%Inh,PRKG1; [1],36%
same,%Inh,PRKG2; [1],14%
same,%Inh,PRKR; [1],21%
same,%Inh,PRKX; [1],28%
same,%Inh,PRP4; [1],8%
same,%Inh,PYK2; [1],0%
same,%Inh,QSK; [1],0%
same,%Inh,RAF1; [1],0%
same,%Inh,RET; [1],7%
same,%Inh,RIOK1; [1],86%
same,%Inh,RIOK2; [1],85%
same,%Inh,RIOK3; [1],89%
same,%Inh,RIPK1; [1],8%
same,%Inh,RIPK2; [1],5%
same,%Inh,RIPK4; [1],8%
same,%Inh,RIPK5; [1],16%
COc1cc(Nc2nccc(N3CCC(NC(=O)Nc4cc(C)ccc4C)C3)n2)cc(OC)c1OC (centres unmarked) [GSK1379762],%Inh,PRKCQ; [1],0%
same,%Inh,PRKD1; [1],0%
same,%Inh,PRKD2; [1],0%
same,%Inh,PRKD3; [1],37%
same,%Inh,PRKG1; [1],0%
same,%Inh,PRKG2; [1],0%
same,%Inh,PRKR; [1],0%
same,%Inh,PRKX; [1],41%
same,%Inh,PRP4; [1],43%
same,%Inh,PYK2; [1],3%
same,%Inh,QSK; [1],0%
same,%Inh,RAF1; [1],19%
same,%Inh,RET; [1],25%
same,%Inh,RIOK1; [1],60%
same,%Inh,RIOK2; [1],6%
same,%Inh,RIOK3; [1],34%
same,%Inh,RIPK1; [1],4%
same,%Inh,RIPK2; [1],8%
same,%Inh,RIPK4; [1],18%
same,%Inh,RIPK5; [1],0%
Cn1cncc1-c1ccc2ncnc(Nc3ccc(OCc4ccccc4)cc3)c2c1 [GW320571],%Inh,PRKCQ; [1],16%
same,%Inh,PRKD1; [1],26%
same,%Inh,PRKD2; [1],5%
same,%Inh,PRKD3; [1],15%
same,%Inh,PRKG1; [1],26%
same,%Inh,PRKG2; [1],0%
same,%Inh,PRKR; [1],0%
same,%Inh,PRKX; [1],4%
same,%Inh,PRP4; [1],0%
same,%Inh,PYK2; [1],34%
same,%Inh,QSK; [1],16%
same,%Inh,RAF1; [1],13%
same,%Inh,RET; [1],0%
same,%Inh,RIOK1; [1],32%
same,%Inh,RIOK2; [1],26%
same,%Inh,RIOK3; [1],15%
same,%Inh,RIPK1; [1],18%
same,%Inh,RIPK2; [1],93.1%
same,%Inh,RIPK4; [1],0%
same,%Inh,RIPK5; [1],0%
Cc1cccc(-c2nc(-c3ccc(S(C)(=O)=O)cc3)sc2-c2ccnc(NCCc3ccccc3)c2)c1,%Inh,PRKCQ; [1],26%
same,%Inh,PRKD1; [1],1%
same,%Inh,PRKD2; [1],0%
same,%Inh,PRKD3; [1],0%
same,%Inh,PRKG1; [1],20%
same,%Inh,PRKG2; [1],20%
same,%Inh,PRKR; [1],0%
same,%Inh,PRKX; [1],0%
same,%Inh,PRP4; [1],9%
same,%Inh,PYK2; [1],4%
same,%Inh,QSK; [1],0%
same,%Inh,RAF1; [1],93.4%
same,%Inh,RET; [1],30%
same,%Inh,RIOK1; [1],17%
same,%Inh,RIOK2; [1],15%
same,%Inh,RIOK3; [1],18%
same,%Inh,RIPK1; [1],3%
same,%Inh,RIPK2; [1],6%
same,%Inh,RIPK4; [1],0%
same,%Inh,RIPK5; [1],0%
CS(=O)(=O)c1ccc(-c2c(-c3ncn[nH]3)sc(N3CCOCC3)c2C#N)cc1,%Inh,PRKCQ; [1],0%
same,%Inh,PRKD1; [1],19%
same,%Inh,PRKD2; [1],11%
same,%Inh,PRKD3; [1],14%
same,%Inh,PRKG1; [1],12%
same,%Inh,PRKG2; [1],6%
same,%Inh,PRKR; [1],0%
same,%Inh,PRKX; [1],32%
same,%Inh,PRP4; [1],0%
same,%Inh,PYK2; [1],0%
same,%Inh,QSK; [1],0%
same,%Inh,RAF1; [1],0%
same,%Inh,RET; [1],5%
same,%Inh,RIOK1; [1],0%
same,%Inh,RIOK2; [1],0%
same,%Inh,RIOK3; [1],0%
same,%Inh,RIPK1; [1],6%
same,%Inh,RIPK2; [1],0%
same,%Inh,RIPK4; [1],0%
same,%Inh,RIPK5; [1],18%

# — article PMC5540273 (PLoS ONE, 2017)
